Laboratory results published in PubChem BioAssay AID652015 (National Center for Advancing Translational Sciences (NCATS), 2013).
Results filed as inconclusive are left out. Calls of active or inactive are those of the source. The call rests on the fitted dose curve; in most records, active means well fitted inhibition curve with a large enough effect; inconclusive means small, poorly fitted or top-dose-only effect; inactive means no such curve, though single readings can be large or run the other way.

What follows are compounds tested against Coelenterazine h 2-monooxygenase (Renilla reniformis) (UniProt P27652) (assay: qHTS Assay for Inhibitors of Sea Pansy Luciferase from the GSK Published Protein Kinase Inhibitor Set). Details: purified Renilla luciferase, luminescence; series mostly up to 57.5 µM.
In short: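 qHTS (roughly 60 uM down to 300 pM) against 1 nM Renilla luciferase, substrate coelenterazine h 5 uM, Tris acetate pH 7.5 buffer with NaCl, Tween-20 and BSA. Luminescence measured after an average 2 min incubation.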

Chain of Coelenterazine h 2-monooxygenase (Renilla reniformis) (P27652 whole entry, looked up): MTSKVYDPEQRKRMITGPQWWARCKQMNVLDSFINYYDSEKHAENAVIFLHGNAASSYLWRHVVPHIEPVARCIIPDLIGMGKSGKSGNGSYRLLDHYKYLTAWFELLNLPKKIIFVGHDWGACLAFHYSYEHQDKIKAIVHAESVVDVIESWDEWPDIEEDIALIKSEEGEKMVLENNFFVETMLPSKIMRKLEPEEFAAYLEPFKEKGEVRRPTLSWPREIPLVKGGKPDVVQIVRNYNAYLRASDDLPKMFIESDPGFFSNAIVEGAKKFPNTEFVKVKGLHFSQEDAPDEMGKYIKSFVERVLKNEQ

Potency, inactive:
CN(C)C(=O)OC1CNC(C#Cc2cc3ncnc(Nc4ccc(OCc5cccc(F)c5)c(Cl)c4)c3s2)C1 (stereo not drawn)
Cc1ccc(C(=O)NC2CCCCC2)cc1-c1ccc(C(=O)NCC2CC2)cc1
O=C(Nc1n[nH]c2cc(-c3ccccc3)ccc12)C1CC1
Fc1ccc(-c2ncn(C3CCNCC3)c2-c2ccnc(Oc3ccc(F)c(F)c3)n2)cc1
COC(=O)Nc1nc2ccc(Oc3ccc(NC(=O)Nc4cccc(Br)c4)cc3)cc2[nH]1
CNC(=O)c1ncccc1Nc1nc(Nc2cc3c(cc2OC)CCCN3C(=O)CN(C)C)nc2[nH]ccc12
Nc1ncnc2occ(-c3ccc(NC(=O)Nc4cc(C(F)(F)F)ccc4F)cc3)c12
CS(=O)(=O)CCNCc1nc(-c2ccc3ncnc(Nc4ccc(F)c(Cl)c4)c3c2)cs1
COc1ccc2cc(-c3c(-c4ccncc4)nc(-c4ccc(S(C)(=O)=O)cc4C)n3C)ccc2c1
NS(=O)(=O)c1ccc(N=Nc2c(O)[nH]c3ccc(C(=O)NCc4ccncc4)cc23)cc1
CCc1cccc(NC(=O)Nc2ccc(Oc3ccc4nc(NC(=O)OC)[nH]c4c3)cc2)c1
CCN(CC)S(=O)(=O)c1ccc(OC)c(Nc2ncc(-c3ccccc3)o2)c1
CCc1nccc2c1nc(-c1nonc1N)n2CC
COc1c(C(N)=O)cc(-c2ccc(Cl)cc2)cc1-c1ccc(S(N)(=O)=O)cc1
CCOc1ccc2c(-c3ccnc(Nc4cccc(C(F)(F)F)c4)n3)cnn2n1
NC(=O)Cc1ccccc1Oc1nccc(-c2c(-c3ccc(F)cc3)ncn2C2CCNCC2)n1
COc1cc(Nc2ncc3c(C)nc(-c4cccc(Oc5ccccc5)c4)n3n2)cc(OC)c1OC
Fc1cccc(COc2ccc(Nc3ncncc3C#Cc3ccccc3)cc2Cl)c1
O=C1NC(=O)C(c2cccc(Cl)c2)=C1Nc1ccc(Cl)c(C(=O)O)c1
CCOc1nccc2c1nc(-c1nonc1N)n2CC
COc1ccccc1C1=C(Nc2ccccc2)C(=O)NC1=O
Cc1ccc(NC(=O)CC2CC2)cc1-c1ccc(C(=O)NCC2CC2)cc1
COc1cc(C=NNc2ncnc3[nH]ncc23)ccc1O
